Rows were chosen to be rich in hits. Some 8.9% of all compounds tested hit in one or more screens of this group.
D3 antag = D3 dopamine receptor (human) antagonism; D3R cells, DiscoveRx beta-arrestin luminescence, antagonist mode; stronger effect = lower value; max response, negative = inhibition, %; actives 2.5% (n = 360,000); in the data active = max response below about -50%; inconclusive = no clear call, values can overlap the other calls; also: % is scaled to controls: 0 for no effect and ±100 for the full control effect
Target sequence (P35462 whole entry, looked up): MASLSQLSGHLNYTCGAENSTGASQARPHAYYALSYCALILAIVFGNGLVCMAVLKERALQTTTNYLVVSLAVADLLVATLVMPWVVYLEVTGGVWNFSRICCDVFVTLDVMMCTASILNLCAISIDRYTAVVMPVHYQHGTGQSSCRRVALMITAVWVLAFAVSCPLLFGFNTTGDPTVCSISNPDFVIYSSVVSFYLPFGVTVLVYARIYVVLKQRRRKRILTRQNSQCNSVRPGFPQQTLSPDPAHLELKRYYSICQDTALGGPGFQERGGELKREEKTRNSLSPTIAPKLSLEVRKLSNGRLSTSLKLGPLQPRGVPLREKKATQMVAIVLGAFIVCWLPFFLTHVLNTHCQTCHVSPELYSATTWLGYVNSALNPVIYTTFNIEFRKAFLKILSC
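Cells plated overnight at 1500 cells/well, then exposed to library compounds with dopamine controls for 90 minutes at 37 degrees C. DiscoveRx reagent added for 30–60 minutes at room temperature; luminescence read, quantitative HTS format.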
KB-V1 cytotox = KB-V1 MDR subline cytotoxicity | KB-V1 MDR cells viability, CellTiter-Glo, 72 h | Potency, µM (top dose mostly 46.1 µM), usual class: cytotoxic | actives 3.4% (n = 400,000); also: potency is read from the fitted curve at half-maximal effect; % is scaled to controls: 0 for no effect and ±100 for the full control effect; nearly all actives have a fitted effect of over 60% in size
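KB-V1 MDR subline cells in DMEM (phenol-red free, 10% FBS) exposed to compounds in qHTS concentration series for 72 h at 37 degrees C. Viability read by CellTiter-Glo luminescence; concentration-effect curves fitted after normalization and correction.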
SW480 rerep = inducers of DNA re-replication in SW480 colon cancer cells; SW480 DNA re-replication, Hoechst DNA content imaging, 48 h; Potency, µM (top dose mostly 46.1 µM), for the others: at the top dose re-replication activation, usual class: activators; actives 1.8% (n = 340,000); also: potency is read from the fitted curve at half-maximal effect; % of control where 0% means no effect; nearly all actives have a fitted effect of over 55% in size
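Quantitative HTS format with DMSO vehicle controls; 48 hr drug incubation at 37 C, then 40 min Hoechst staining and scanning imager measurement at 405 nm excitation.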
MCF10A rereplic = inducers of DNA re-replication in MCF 10A breast cells. MCF 10A DNA re-replication, Hoechst nuclear intensity, 48 h. actives 2.9% (n = 350,000). Potency, µM (doses to about 46.1 µM), without a hit: at the top dose activity, positive = re-replication, actives largely listed as activators; also: potency is read from the fitted curve at half-maximal effect; % of control where 0% means no effect; nearly all actives have a fitted effect of over 50% in size
KB-3-1 tox = kills parental KB-3-1 adenocarcinoma cells. KB-3-1 viability, CellTiter-Glo ATP luminescence, 72 h. Potency, µM (series often up to 46.1 µM), hits mostly cytotoxic. actives 1.4% (n = 400,000). AID 1347075; also: potency is read from the fitted curve at half-maximal effect; % is scaled to controls: 0 for no effect and ±100 for the full control effect; nearly all actives have a fitted effect of over 60% in size
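Viability of parental KB-3-1 cells, measured by CellTiter-Glo luminescence, followed a 72 h incubation at 37 °C with pinned compounds in phenol-red-free DMEM containing 10% FBS.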
DRD3 agonist = agonists of human D3 dopamine receptor; P35462; D3R DiscoveRx beta-arrestin cells, luminescence, 90 min; max activation, %; actives 0.58% (n = 410,000); in the data active = max activation above about 30%; also: 0% is about no effect
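Cells at 1500/well, incubated overnight, then treated with pinned compounds (dopamine as control) for 90 min at 37 degrees C. DiscoveRx reagent added for 30 - 60 minutes at room temperature; luminescence read.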
* marks the source's active call; other numbers are inactive results. Unless noted, calls follow the shape of the dose curve; as a rule, active = well fitted curve in the direction sought with a large enough effect; inconclusive = small, poorly fitted or top-dose-only effect, or another doubt; inactive = no such curve, though single readings can be large; an effect the other way counts as inactive or inconclusive.

`COc1ccccc1/C=C(\C#N)C(=O)c1cccn1C` gave D3 antag 0.4, KB-V1 cytotox inactive, SW480 rerep -34.8%, MCF10A rereplic 1.3%, KB-3-1 tox inactive and DRD3 agonist 0.7.
COc1cc(NC(=O)c2ccco2)c(C(=O)OCC(=O)c2c[nH]c3ccccc23)cc1OC was read as D3 antag 55.4, KB-V1 cytotox inactive, SW480 rerep inconclusive, MCF10A rereplic 23.1µM*, KB-3-1 tox inactive and DRD3 agonist 6.2.
`COC(=O)[C@@]1(Cc2ccc(F)cc2)[C@H]2c3cc(C(=O)N4CCCC4)n(CCc4ccc(OC)c(Br)c4)c3C[C@H]2CN1C(=O)c1ccccc1` gave D3 antag -16.6, KB-V1 cytotox inconclusive, KB-3-1 tox 25.9µM* and DRD3 agonist 2.0.
CCC(=O)Nc1ccc(C)cc1-c1nc2ccccc2n(CC(=O)Nc2ccccc2Cl)c1=O was read as KB-V1 cytotox inactive, KB-3-1 tox inactive and DRD3 agonist -9.5.
For O=C(/C=C/c1ccc2ccccc2n1)c1cc(Cl)ccc1O the results were D3 antag -5.5, KB-V1 cytotox inactive, SW480 rerep 11.1%, MCF10A rereplic 11.7%, KB-3-1 tox inactive and DRD3 agonist 0.4.
CCOC(=O)C1CCN(Cc2ccccc2C)CC1 was read as D3 antag -13.3, KB-V1 cytotox inactive, SW480 rerep -1.8%, MCF10A rereplic 18.5%, KB-3-1 tox inactive and DRD3 agonist 0.8.
`C/C(=N/NC(=O)c1ccc(Cl)s1)c1ccc(NC(=O)COc2ccc(Cl)cc2)cc1` gave D3 antag 1.7, KB-V1 cytotox inconclusive, SW480 rerep inconclusive, MCF10A rereplic inconclusive, KB-3-1 tox inconclusive and DRD3 agonist -5.0.
N#C/C(=N\Nc1cccc(Cl)c1)C(=O)c1ccccc1 was read as D3 antag -85.9*, KB-V1 cytotox inconclusive, SW480 rerep -1.4%, MCF10A rereplic inconclusive, KB-3-1 tox 16.4µM* and DRD3 agonist 6.9.
For CCOCCn1c(CN2CCN(c3ccc(F)cc3)CC2)nc2c1c(=O)n(C)c(=O)n2C the results were D3 antag -18.8, KB-V1 cytotox 9.2µM*, SW480 rerep -3.1%, MCF10A rereplic 4.9%, KB-3-1 tox inconclusive and DRD3 agonist -2.1.
Screening COc1ccc2oc(=O)c(-c3cn4ccc(C)cc4n3)cc2c1 returned D3 antag 5.0, KB-V1 cytotox inactive, SW480 rerep inconclusive, MCF10A rereplic 14.6µM*, KB-3-1 tox inactive and DRD3 agonist -3.1.
Screening COc1ccc(OC)c(N(CC(=O)NCCc2ccc(OC)c(OC)c2)S(=O)(=O)c2ccccc2)c1 returned D3 antag 3.5, KB-V1 cytotox inconclusive, SW480 rerep 0.6%, MCF10A rereplic 3.2%, KB-3-1 tox inactive and DRD3 agonist 3.1.
Cc1cccc(N2CCN(C(=O)COc3noc4nc(C)cc(C)c34)CC2C)c1 (stereo not drawn) was read as D3 antag 22.0, KB-V1 cytotox inactive, KB-3-1 tox inactive and DRD3 agonist 33.8*.
Screening COCCNC(=O)/C(C#N)=C/c1cn(CC(=O)NCc2ccco2)c2ccccc12 returned D3 antag 7.1, KB-V1 cytotox inactive, SW480 rerep 0.1%, MCF10A rereplic 16.4%, KB-3-1 tox inactive and DRD3 agonist 25.0.
Screening COc1ccccc1N1CCN(C(=O)CSc2nc3ccccc3o2)CC1 returned D3 antag 3.6, KB-V1 cytotox 20.6µM*, SW480 rerep -0.5%, MCF10A rereplic inconclusive, KB-3-1 tox inactive and DRD3 agonist 23.8.
Screening Cc1cc(C)nc(NC(=O)/C=C/c2ccccc2Cl)n1 returned D3 antag -22.6, KB-V1 cytotox inactive, SW480 rerep -2.3%, MCF10A rereplic 0.7%, KB-3-1 tox inactive and DRD3 agonist -2.2.
For CCn1ncc(Br)c1C(=O)Nc1ccc2c(c1)OCCO2 the results were D3 antag -28.3, KB-V1 cytotox 20.6µM*, SW480 rerep -8.3%, MCF10A rereplic -0.6%, KB-3-1 tox inconclusive and DRD3 agonist -5.0.
For CN(C(=O)C(C)(C)C)c1ccc(OCC(=O)N2CCc3ccccc3C2)cc1 the results were D3 antag -6.2, KB-V1 cytotox 4.61µM*, SW480 rerep 1.8%, MCF10A rereplic 19.6%, KB-3-1 tox inconclusive and DRD3 agonist 5.0.
O=S(=O)(Nc1ccc2c(c1)OCO2)c1ccc(Br)s1 was read as D3 antag 6.2, KB-V1 cytotox inactive, SW480 rerep inconclusive, MCF10A rereplic 18.4µM*, KB-3-1 tox inactive and DRD3 agonist -4.2.
For COc1ccc2cc(C(=O)/C=C/c3cc(OC)c(O)c(OC)c3)ccc2c1 the results were D3 antag -29.3, KB-V1 cytotox inactive, SW480 rerep inconclusive, MCF10A rereplic 9.2µM*, KB-3-1 tox inconclusive and DRD3 agonist 4.9.
COc1ccc2c(CNCCc3ccccc3)c(C(=O)O)n(Cc3cccc(F)c3)c2c1 was read as DRD3 agonist -20.8.
`CCOC(=O)c1nnn(C(CC)C(=O)Nc2c(C)cccc2C)c1C(=O)OCC` (stereo not drawn) gave KB-V1 cytotox inconclusive, KB-3-1 tox inactive and DRD3 agonist -4.3.
O=[N+]([O-])c1ccc2c(c1)C(N1CCN(CCO)CC1)Cc1ccc(F)cc1S2 (stereo not drawn) was read as D3 antag -106.1*, KB-V1 cytotox inactive, KB-3-1 tox inactive and DRD3 agonist -20.5.
`O=C1CCNc2ccc(-c3ccccc3)cc21` gave D3 antag 1.2, KB-V1 cytotox inactive, SW480 rerep 25.8%, MCF10A rereplic 23.1µM*, KB-3-1 tox inactive and DRD3 agonist -1.8.
Screening CCCCCc1ccc(-c2ccc(=O)[nH]n2)cc1 returned D3 antag -2.1, KB-V1 cytotox 5.17µM*, SW480 rerep -1.1%, MCF10A rereplic 15.6%, KB-3-1 tox 6.51µM* and DRD3 agonist -7.7.
COc1cccc(-c2cc3onc(-c4ccccc4)c3c(=O)n2C)c1 was read as D3 antag 27.3, KB-V1 cytotox inactive, SW480 rerep -12.3%, MCF10A rereplic -15.1%, KB-3-1 tox inactive and DRD3 agonist 5.9.
`CSc1oc(-c2cccs2)nc1S(=O)(=O)c1ccccc1` gave D3 antag 3.9, KB-V1 cytotox inactive, SW480 rerep -0.4%, MCF10A rereplic -1.4%, KB-3-1 tox inactive and DRD3 agonist 0.2.
`CCOC(=O)c1cnc(Nc2nc3ccccc3o2)nc1C` gave D3 antag 8.5, KB-V1 cytotox inactive, SW480 rerep inconclusive, MCF10A rereplic -11.8%, KB-3-1 tox 11.2µM* and DRD3 agonist 13.3.
CCN(CC)S(=O)(=O)c1ccc(OC)c(NC(=O)c2ccc([N+](=O)[O-])cc2)c1 was read as D3 antag -16.9, KB-V1 cytotox inactive, SW480 rerep -3.1%, MCF10A rereplic -2.0%, KB-3-1 tox inactive and DRD3 agonist -6.0.
COc1ccc(Cl)cc1N(C)C(=O)CCc1nc(-c2ccc(C)cc2)no1 was read as D3 antag -14.9, KB-V1 cytotox inconclusive, SW480 rerep -5.0%, MCF10A rereplic 9.6%, KB-3-1 tox inactive and DRD3 agonist 1.1.

Compound activity: PubChem, National Center for Advancing Translational Sciences (NCATS)
